Measurements reported in PubChem BioAssay (NCATS).
Inconclusive results are not listed. Where a call stands in place of a potency, no number is given. Unmarked numbers belong to inactive results. The source made the active and inactive calls. Calls come from the whole dose curve; as a rule, active = well fitted curve in the direction sought with a large enough effect; inconclusive = small, poorly fitted or top-dose-only effect, or another doubt; inactive = no such curve, though single readings can be large; an effect the other way counts as inactive or inconclusive.

How the values were obtained:
CRL-7250 = normal cell line; experiment: Cytotoxic Profiling of Annotated Libraries Using Quantitative High-Throughput Screening (AID 1296008); details: Five cell lines viability, CellTiter-Glo ATP luminescence, 48-72 h; max response: active compounds read low; note: nearly all actives have a fitted effect of over 60% in size; note: potency is the fitted concentration of half-maximal effect
Outline: (§1)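 Cells exposed to compounds for 48 or 72 hr at 37 degrees Celsius. Viability read as ATP-coupled luminescence with CellTiter-Glo after 10 min at room temperature.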

HaCat [1] = experiment: as above; details: Five cell lines viability, CellTiter-Glo ATP luminescence, 48-72 h; max response: active compounds read low
Outline: as §1

NIH3T3 [2] = experiment: as above; details: Five cell lines viability, CellTiter-Glo ATP luminescence, 48-72 h; max response: active compounds read low
Outline: as §1

HACAT [3] = experiment: qHTS assay to identify novel small-molecules to repurpose for Merkel cell carcinoma treatment (AID 1296009); details: MCC and control cell lines, CellTiter-Glo viability, 72 h; at 44.8 µM (top of the series) unless noted; note: nearly all actives have a fitted effect of over 60% in size
Outline: (§2)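 Cells were treated for 72 hr at 37 degree celsius with compounds in 8- or 11-point dose response. Viability was read by CellTiter-Glo luminescence, normalized to no-cell (cytotoxicity) and DMSO controls.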

C33A = experiment: Primary qHTS to identify gynecologic anti-cancer compounds using libraries of approved drugs and bioactive compounds (AID 1345084); details: Gynecologic cancer cell panel viability, ATPlite luminescence, 48 h; series mostly up to 57.5 µM; note: nearly all actives have a fitted effect of over 55% in size
Outline: (§3)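 Cells, 1,000 per well, plated 16 h, then exposed 48 h at 37 C to compounds. Viability by ATPlite luminescence after 15 min at room temperature.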

CAOV3 = experiment: as above; details: Gynecologic cancer cell panel viability, ATPlite luminescence, 48 h; series mostly up to 57.5 µM
Outline: as §3

CASKI = experiment: as above; details: Gynecologic cancer cell panel viability, ATPlite luminescence, 48 h; series mostly up to 57.5 µM
Outline: as §3

Es-2 = experiment: as above; details: Gynecologic cancer cell panel viability, ATPlite luminescence, 48 h; series mostly up to 57.5 µM
Outline: as §3

HeLa = experiment: as above; details: Gynecologic cancer cell panel viability, ATPlite luminescence, 48 h; series mostly up to 57.5 µM
Outline: as §3

Hek293T = experiment: as above; details: Gynecologic cancer cell panel viability, ATPlite luminescence, 48 h, control line for the selectivity index; series mostly up to 57.5 µM
Outline: as §3

JEG-3 = experiment: as above; details: Gynecologic cancer cell panel viability, ATPlite luminescence, 48 h; series mostly up to 57.5 µM
Outline: as §3

OV90 = experiment: as above; details: Gynecologic cancer cell panel viability, ATPlite luminescence, 48 h; series mostly up to 57.5 µM
Outline: as §3

PA-1 = experiment: as above; details: Gynecologic cancer cell panel viability, ATPlite luminescence, 48 h; series mostly up to 57.5 µM
Outline: as §3

SKOV3 = experiment: as above; details: Gynecologic cancer cell panel viability, ATPlite luminescence, 48 h; series mostly up to 57.5 µM
Outline: as §3

NIH3T3 [4] = experiment: qHTS assay to identify novel small-molecules to repurpose for Merkel cell carcinoma treatment (AID 1296009); details: MCC and control cell lines, CellTiter-Glo viability, 72 h; series mostly up to 44.8 µM; note: nearly all actives have a fitted effect of over 60% in size
Outline: as §2

SMILES	max response (CRL-7250)	outcome (HaCat [1])	max response (NIH3T3 [2])	outcome (HACAT [3])	Potency (C33A)	Potency (CAOV3)	Potency (CASKI)	Potency (Es-2)	Potency (HeLa)	Potency (Hek293T)	Potency (JEG-3)	Potency (OV90)	Potency (PA-1)	Potency (SKOV3)	outcome (CRL-7250)	outcome (NIH3T3 [2])	Potency (NIH3T3 [4])	max response (HaCat [1])	Potency (NIH3T3 [2])	Potency (CRL-7250)
CN(C)C(=O)C(=O)c1cn(C)c2cc(Cl)c(C(=O)N3CCC(Cc4ccc(F)cc4)CC3)cc12	-5.29%	inactive	1.98%	inactive	inactive	inactive	inactive	inactive	inactive	inactive	inactive	inactive	inactive	inactive	–	–	–	–	–	–
CCCCCCCOc1cc2c(cc1/C(C)=C/c1ccc(C(=O)O)cc1)C(C)(C)CCS2(=O)=O	–	inactive	–	inactive	inactive	inactive	inactive	inactive	inactive	inactive	inactive	inactive	inactive	inactive	inactive	inactive	inactive	–	–	–
CCN(CC)CCCS(=O)(=O)N[C@H](CCc1ccccc1)c1nc(Cc2ccc(Br)cc2)no1	-4.82%	inactive	-16.9%	inactive	inactive	inactive	inactive	inactive	inactive	inactive	inactive	inactive	inactive	inactive	–	–	–	–	–	–
Clc1ccc(Cn2c(Cc3ccccc3)nc3ccccc32)cc1	-7.75%	inactive	-0.247%	inactive	inactive	inactive	inactive	inactive	inactive	inactive	inactive	inactive	inactive	–	–	–	–	–	–	–
COc1ccc(CCN(C)CCCOc2nsc(-c3ccccc3)n2)cc1OC	–	inactive	–	inactive	inactive	inactive	inactive	inactive	inactive	inactive	inactive	inactive	inactive	inactive	inactive	inactive	inactive	–	–	–
O=C(NCCCCN1CCN(c2cccc(Cl)c2Cl)CC1)c1cc2ccccc2s1	-20.7%	inactive	-29.5%	inactive	–	inactive	inactive	inactive	inactive	inactive	–	inactive	inactive	inactive	–	–	–	–	–	–
COC(=O)c1cc(Br)cnc1N1CCC(NC2CCCCC2)C(O)C1 (stereo not drawn)	–	–	–	–	inactive	inactive	inactive	inactive	inactive	inactive	inactive	inactive	inactive	–	inactive	inactive	inactive	-7.79%	–	–
O[C@@](Cc1ncc(CC2(C(F)(F)F)CC2)[nH]1)(c1ccc(-n2cccn2)cc1)C(F)(F)F	–	inactive	-24.1%	inactive	inactive	inactive	inactive	inactive	inactive	inactive	inactive	inactive	inactive	inactive	inactive	–	–	–	–	–
COc1ccccc1OCCNCC(O)CCOc1cccc2[nH]c3ccccc3c12 (stereo not drawn)	–	inactive	-5.46%	inactive	inactive	inactive	inactive	inactive	inactive	inactive	inactive	inactive	inactive	inactive	inactive	–	–	–	–	–
Cc1nc(Nc2ccc(F)cc2)nc(N2CCc3ccccc3C2C)c1C (stereo not drawn)	-9.52%	inactive	-20.5%	inactive	inactive	–	inactive	inactive	inactive	inactive	inactive	inactive	inactive	inactive	–	–	–	–	–	–
CCOC(=O)c1ccc(OCCC2CCN(c3ccc(C)nn3)CC2)cc1	-21.9%	inactive	-0.794%	inactive	inactive	inactive	inactive	inactive	inactive	inactive	inactive	inactive	inactive	inactive	–	–	–	–	–	–
Cc1nnc(-c2ccc(-c3ccc(C(=O)Nc4ccc(O)c(N5CCN(C)CC5)c4)cc3)c(C)c2)o1	3.58%	inactive	–	inactive	inactive	inactive	inactive	inactive	inactive	inactive	inactive	inactive	inactive	inactive	–	inactive	inactive	–	–	–
C=C1/C(=C/C=C2\CCC[C@]3(C)[C@@H]([C@H](C)/C=C/[C@@H](C)C(C)C)CC[C@@H]23)C[C@@H](O)C[C@@H]1O	1.9%	inactive; activator	–	inactive; activator	inactive	inactive	inactive	inactive	inactive	inactive	inactive	inactive	inactive	inactive	–	–	–	–	326 nM (active)	–
CNc1nc(NCc2ccc(NS(C)(=O)=O)cc2Cl)cc(-c2ccccn2)n1	–	inactive	-15.9%	inactive	inactive	inactive	inactive	–	inactive	–	inactive	–	inactive	–	–	–	–	–	–	20.6 µM (active)
CC(C)(O)c1ccn2c(-c3ccc(F)c(-c4ccc(F)cc4C#N)c3)cnc2c1F	-19.9%	inactive	-2.51%	inactive	inactive	inactive	inactive	inactive	inactive	inactive	inactive	inactive	–	inactive	–	–	–	–	–	–
CCCn1ncc(CN2CCCC(C(=O)c3cccc(OC(C)C)c3)C2)c1C (stereo not drawn)	-26.8%	–	-15.4%	–	inactive	inactive	–	inactive	inactive	inactive	inactive	–	inactive	–	–	–	–	4.33%	–	–
